We go through 104 molecules from PubChem BioAssay AID1626 (SRMLSC, 2009).

Out of some 220,000 compounds screened, about 2,000 (0.91%) were called active. Not shown: some 2% with an inconclusive outcome. Only a sample is shown. Measured potencies and affinities stand elsewhere. Values without a mark were called inactive. No stated cut-off is given here; in the data, inconclusive means inhibition above about 80% without an active follow-up result; inactive means below that; test concentration not stated here.

The nature of this assay: M. tuberculosis H37Rv growth inhibitors, H37Rv strain (AID 1626).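 Further: bacteria incubated seven days before Alamar blue readout; 0% = bacteria only wells and 100% = bacteria with antibiotic wells.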 To be noted: stronger effect = higher value, concentration not given here.
For `COc1cccc(CN2CCCCC2C(=O)O)c1` (centres undefined), the inhibition (commonly the drop in the measured response relative to a control, in per cent) was -3.4%. For the molecule `Clc1ccc(-c2nc(NCCN3CCOCC3)c3ccccc3n2)cc1`, the inhibition is 11.1%. With `Clc1cccc(-c2nc(NCCCN3CCOCC3)c3ccccc3n2)c1` the figure was 15%. Turning to `COc1ccc(-c2nn(-c3ccccc3C)cc2CNC(C)c2cn(C)nc2C)cc1F` (centres undefined), the inhibition is -2.3%. To `COc1ccc(NC(=O)CSc2nnc(Cn3c(=O)sc4ccccc43)n2C)cc1OC` belongs -2.38%. With `CCOC(=O)c1sc2nc(C)n(N)c(=O)c2c1C` the figure was 3.43%. `CCOC(=O)c1sc2nc(Cc3ccc(Cl)cc3)[nH]c(=S)c2c1C`: the inhibition was 62.6%. With `CCC(=NCc1ccc2c(c1)OCO2)c1c(O)n(C)c(=O)n(C)c1=O`, the inhibition was -0.05%. To `Clc1cccc(Cl)c1/C=N/Nc1c(Cl)cncc1Cl` belongs -5.97%; to `COc1ccc(/C=C2\C(=O)c3ccccc3OC2c2ccccc2)cc1` (centres undefined), 0.26%; to `Cc1ccc(N=Cc2ccc[nH]2)c(O)c1`, -2.8%. With `O=C(N/N=C/c1ccc[nH]1)c1ccccc1O` the figure was -6.87%; with `Cc1ccc(CCSc2ccc(F)cc2)cn1`, 0.68%. Take `O=C(O)CCc1ccc(-c2ccc(Cl)cc2)o1`: the inhibition was 62.7%. To `CN1CCN(Cc2ccc(-c3ccc(Cl)cc3)o2)CC1` belongs 4.34%.

As to `O=C(COCC(=O)N1CCOCC1)N1CCOCC1`, the inhibition is -0.86%.

In the case of `COc1ccc(OC)c(-n2nnnc2SCC(=O)Nc2nc(C)c(C)s2)c1`, the inhibition was -6.27%.

`COc1ccc(C(=O)Nc2ccccc2Cc2ccccc2)c(OC)c1`: the inhibition is 12.6%. Regarding `CCOCCOC(=O)c1ccc(-n2cnc(C)n2)nc1`, the inhibition was 1.52%.

For `C=CCOC(=O)c1ccc(-n2cnc(C)n2)nc1`, the inhibition was 34.4%. With `CC(C)CN1CCN(Cc2ccc(Oc3ncccn3)cc2)CC1CCO` (centres undefined) the figure was -12.7%; with `O=C(Nc1ccc2oc(-c3cccnc3)nc2c1)c1ccc(Br)o1`, -4.68%. To `O=C(NCc1cccnc1)c1ccc([N+](=O)[O-])o1` belongs 9.87%; to `O=C(Nc1cccc(NC(=O)c2cccs2)c1)c1ccco1`, -1.16%; to `Cc1cccc(NC(=O)COC(=O)c2ccc([N+](=O)[O-])o2)c1C`, -1.87%. To `Cc1ccccc1NC(=O)c1ccc([N+](=O)[O-])o1` belongs -5.26%; to `COc1cc(NC(=O)c2ccc([N+](=O)[O-])o2)ccc1NC(=O)c1cccs1`, 11.9%; to `O=C(Nc1ccc2oc(-c3cccnc3)nc2c1)c1ccco1`, -0.84%. As for `Cc1ccc(CNC(=O)c2ccc(Br)o2)cc1`, the inhibition was 6.85%. To `O=C(NCCCN1CCOCC1)C(C(=O)NCCCN1CCOCC1)c1ncc(C(F)(F)F)cc1Cl` belongs -6.54%; to `O=C1CC(C(=O)O)S/C(=N\N=C\c2ccc(Br)cc2)N1` (centres undefined), -6.35%; to `COc1cccc(OC)c1C(=O)NNC(=O)c1ccc(F)cc1`, -2.49%. With `COc1ccccc1CN1C[C@@H]2C[C@@H](c3cccc(C)c3)N3CCC[C@@]23C1=O` the figure was 4.89%. To `CCN(CC)S(=O)(=O)c1ccc(N/N=C(\C)c2ccc3c(c2)OCO3)c([N+](=O)[O-])c1` belongs 2.18%; to `NC(=O)N/N=C/c1coc2ccc(O)cc2c1=O`, -3.42%. As to `NS(=O)(=O)c1ccc(O)c(NC(=O)c2ccc([N+](=O)[O-])o2)c1`, the inhibition is -1.93%. As to `Cc1cccc(NC(=O)c2ccc([N+](=O)[O-])o2)n1`, the inhibition is 3.18%. With `O=C(Nc1ncccn1)c1ccc([N+](=O)[O-])o1` the figure was 0.82%; with `Cc1ccnc(NC(=O)c2ccc([N+](=O)[O-])o2)c1`, 5.02%. On to `Cc1cccnc1NC(=O)c1ccc([N+](=O)[O-])o1`, for which the inhibition was 2.32%.

For the molecule `Cc1cc(C)nc(NC(=O)c2ccc([N+](=O)[O-])o2)n1`, the inhibition was -5.31%. As to `C=CCNC(=O)c1ccc2c(c1)S(=O)(=O)c1ccccc1C2=O`, the inhibition was -9.32%.

As to `COc1cc(C(=O)N2CCN(c3ccccc3)CC2)c([N+](=O)[O-])cc1OC`, the inhibition was 3.88%.

In the case of `CN(C)c1ccc(CC(=O)c2nc3ccccc3s2)cc1`, the inhibition was -5.99%. With `CCCSc1nnc(NC(=O)Nc2ccc(F)cc2)s1` the figure was 17%; with `O=C(NCC1CCCN(Cc2cccc(C(F)(F)F)c2)C1)c1ccc(F)cc1` (centres undefined), -2.43%; with `Cn1cc(/C=C(\C#N)C(=O)Nc2ncc(Cc3cccc(Cl)c3)s2)c2ccccc21`, 4.07%. With `Cn1cc(/C=C(\C#N)C(=O)Nc2ncc(Cc3ccc(Cl)cc3)s2)c2ccccc21` the figure was 1.97%; with `COC(C/C=C/[C@H](O)[C@H](C)OCc1ccccc1)OC`, -0.67%. With `O=[N+]([O-])c1ccc(N=Nc2ccc(O)cc2O)cc1` the figure was 5.58%; with `O=c1[nH]c(O)c(N=Nc2ccc([N+](=O)[O-])cc2)c(=O)[nH]1`, -0.55%; with `COC(=O)CCC(=O)N1CCc2cc(S(=O)(=O)N3CCN(c4ccccc4Cl)CC3)ccc21`, 3.32%. Consider `CN(C)c1ccc(C(=S)N2CCCCC2)cc1Br`, for which the inhibition was 6.15%.

For the molecule `Cc1cc(C)cc(N=c2c([N+](=O)[O-])nn(-c3ccc(Cl)cc3)n2O)c1`, the inhibition is 48.3%.

Regarding `O=[N+]([O-])c1nn(-c2cccc(Cl)c2)n(O)c1=NCc1cccnc1`, the inhibition was 6.16%.

Turning to `Cc1cccc(N=c2c([N+](=O)[O-])nn(-c3ccc(Cl)cc3)n2O)c1`, the inhibition was 36.6%. To `Cc1ccc(CN=c2c([N+](=O)[O-])nn(-c3cccc(C)c3)n2O)cc1` belongs -1.44%; to `O=C(CCC1CCCN(Cc2ccc3c(c2)OCCO3)C1)NCc1ccccc1F` (centres undefined), -11.3%; to `CCCNC(=O)NC(=O)CSc1ccc2c(c1)OCCO2`, 5.15%.

Turning to `O=C(Nc1cc(C(F)(F)F)ccc1Cl)C1CCN(c2nnc(-n3cccc3)s2)CC1`, the inhibition was -3.21%.

Consider `O=C(NCCCN1CCc2ccccc2C1)C1CCN(c2nnc(-n3cccc3)s2)CC1`, for which the inhibition is -4.77%.

For the molecule `O=C(C1CCCN(c2nnc(-n3cccc3)s2)C1)N1CCN(c2ccccc2)CC1` (centres undefined), the inhibition is 63.1%.

As for `O=C(C1CCN(c2nnc(-n3cccc3)s2)CC1)N1CCOCC1`, the inhibition was 0.74%. With `COc1ccc(CN2C(=O)NC(=O)/C(=C\c3ccco3)C2=O)cc1` the figure was -5.87%. With `O=C(O)c1cc([N+](=O)[O-])cc2c1nnn2O` the figure was -1.94%. To `COc1cc(C(=O)Nc2ccc3c(c2)OCCO3)ccc1OC(C)C` belongs -2.6%.

With `CCOC(=O)c1ccc(NC(=O)Nc2ccc(OC)c(OC)c2)cc1`, the inhibition was -4.38%. With `COc1cccc(Oc2ccc(N/C=C/C(=O)C(C)(C)C)cc2)c1`, the inhibition was 1.22%. To `Cc1ccc(N/C=C/C(=O)C(C)(C)C)c(O)c1` belongs -0.76%; to `COc1ccc(N/C=C/C(=O)c2ccc(OC)c(OC)c2)cc1`, 47%. `CCOc1ccccc1N/C=C/C(=O)C(C)(C)C`: the inhibition is 4.06%. With `CCOC(=O)c1ccc(N/C=C\C(=O)c2cccc(OC)c2)cc1` the figure was 94.8%. Consider `COc1ccccc1Oc1ccc(N/C=C/C(=O)C(C)(C)C)cc1`, for which the inhibition was -4.81%. Turning to `COc1ccccc1N(C(=O)c1snc(C(N)=O)c1N)C(C(=O)NCCC(C)C)c1ccco1` (centres undefined), the inhibition is -1.7%. With `COc1ccc(C(=O)NC(=O)Nc2ncccc2C)cc1` the figure was -9.06%. To `O=C(N/N=C1\C(=O)c2cccc3cccc1c23)c1ccc(O)cc1` belongs 20.7%; to `N#C/C(=C\c1c(Cl)cccc1Cl)c1nn(-c2ccccc2)c(-n2cccc2)c1C#N`, -1.88%; to `O=S(=O)(NCc1cccnc1)c1ccc(Cl)c(Cl)c1`, -0.1%. To `CCOC(=O)c1c(-c2ccccc2)csc1NC(=O)CSc1nncs1` belongs 4.86%.

In the case of `CCN(CC)C(=O)C(=O)c1cccn1-c1cccc(Cl)c1C#N`, the inhibition is -4.03%.

Consider `CC(=O)c1c(C)[nH]c(C(=O)NCCc2cccc(C)c2)c1C`, for which the inhibition is 3.77%. Turning to `CCn1c(COc2ccccc2)nc2ccccc21`, the inhibition was -0.43%. As to `O=C(Cc1csc(-c2ccccc2)n1)NCc1cccs1`, the inhibition is 2.64%. To `COc1ccccc1C(=O)OCc1c(F)cccc1Cl` belongs -0.9%. With `COc1ccc(C(=O)/C=C/Nc2ccc(NC(C)=O)cc2)cc1OC` the figure was 0.63%; with `CCOC(=O)c1ccc(N/C=C/C(=O)c2ccc(OC)cc2)cc1`, 77.2%. As for `COC(=O)c1ccc(N/C=C/C(=O)c2ccc(OC)c(OC)c2)cc1`, the inhibition is 36.6%.

`CCOC(=O)c1ccc(N/C=C/C(=O)c2ccco2)cc1`: the inhibition was 76.7%. For `O=C(Nc1ccc(F)cc1F)c1cccnc1`, the inhibition was -2.1%. To `O=C(NCCCCNC(=O)c1ccc(Br)s1)c1ccc(Br)s1` belongs -1.39%. For `CCOc1ccc(NC(=O)c2ccccc2OCC(=O)c2ccccc2)cc1`, the inhibition was 4%. For the molecule `COc1ccccc1-c1nnc(SCC(=O)N2CCOCC2)n1-c1ccccc1`, the inhibition was 1.2%.

On to `COCCn1c(C)cc(C(=O)CSc2nc(C)nc3sc4c(c23)CCC4)c1C`, for which the inhibition is -2.28%.

Consider `O=C(NCC(=O)N1CCC(N2CCCCC2)CC1)C1CCCCC1`, for which the inhibition is -10.3%.

In the case of `CC(C)(C)c1nnc2sc(SCC(=O)N3CCc4ccccc43)nn2c1=O`, the inhibition was 1.69%. To `CCS(=O)(=O)N1CCN(C2Cc3ccccc3C2)CC1` belongs -4.5%; to `O=C(COC(=O)CCCOc1ccc(Cl)cc1Cl)Nc1cccc(Cl)c1`, 6.33%; to `COC(=O)CCC(=O)Nc1ccc(Cl)c(Cl)c1`, -2.69%. Regarding `Cc1cc(Cl)ccc1OCCCC(=O)NN`, the inhibition is -1.79%. With `CCOC(=O)/C=C/C(=O)OCC(=O)Nc1ccc(OC)c(Cl)c1` the figure was 3.02%. Regarding `COc1ccc(NC(=O)COC(=O)/C=C/C(=O)OCC(=O)Nc2ccc(OC)c(Cl)c2)cc1Cl`, the inhibition is -1.96%. To `Cc1cc(Cl)ccc1OCCCC(N)=O` belongs -0.81%.

In the case of `O=C(O)CCCC(=O)Nc1ccc(Cl)c(Cl)c1`, the inhibition is -7.53%. As for `COc1ccc(NC(=O)COC(=O)CCCOc2ccc(Cl)cc2Cl)cc1`, the inhibition was 12.7%.
